# Measured values as given in publication PMC7862700, “An all-to-all approach to the identification of sequence-specific readers for epigenetic DNA modifications on cytosine”.
# Key:
# Assay in all cases: DAPPL (digital affinity profiling via proximity ligation, sequencing); 10 mM Tris-HCl pH 7.5, 50 mM NaCl, 1 mM DTT, 4% glycerol, room temperature, 30 min; GST-TFs on glutathione beads, 16-mer random dsDNA library, 0.1% formaldehyde crosslink after washing; high values mean tight binding
# Conditions in all cases: protein: recombinant; tags: N-terminal GST; dsDNA, one strand shown
# [1] = target: T1, ELK1 (Homo sapiens, UniProt P19419 1-428)
# T1 sequence: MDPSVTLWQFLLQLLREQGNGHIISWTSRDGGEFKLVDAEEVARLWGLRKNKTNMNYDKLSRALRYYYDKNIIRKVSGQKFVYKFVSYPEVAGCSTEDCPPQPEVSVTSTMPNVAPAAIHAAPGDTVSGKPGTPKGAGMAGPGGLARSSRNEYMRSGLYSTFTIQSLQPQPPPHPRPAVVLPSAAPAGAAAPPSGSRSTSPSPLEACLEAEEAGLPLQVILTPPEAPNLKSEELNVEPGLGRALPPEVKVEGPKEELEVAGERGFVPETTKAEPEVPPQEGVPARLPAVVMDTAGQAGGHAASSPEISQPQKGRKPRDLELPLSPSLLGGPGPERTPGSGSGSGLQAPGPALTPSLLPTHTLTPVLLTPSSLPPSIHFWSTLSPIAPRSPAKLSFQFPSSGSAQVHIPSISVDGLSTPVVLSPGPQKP
# In short: (§1)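 Sequencing on an Illumina NextSeq500 followed washing, crosslinking with 0.1% formaldehyde, proximity ligation (BsaI/T4 ligase, 1 h, 37 °C) and PCR amplification of pools that had been incubated for 30 min at room temperature with 200 nmole of a random double-stranded 16-mer DNA library in Tris/NaCl/DTT/glycerol buffer. Each pool held DNA-barcoded human transcription factors, expressed in yeast as GST fusions and captured on glutathione beads, plus a tag-only sample. Binding signal is a hexamer's read frequency for a factor divided by its frequency in the tag-only sample.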
# [2] = target: CRX (Homo sapiens, UniProt O43186 1-299)
# In short: as §1
# [3] = target: T2, FEV (Homo sapiens, UniProt Q99581 1-238)
# T2 sequence: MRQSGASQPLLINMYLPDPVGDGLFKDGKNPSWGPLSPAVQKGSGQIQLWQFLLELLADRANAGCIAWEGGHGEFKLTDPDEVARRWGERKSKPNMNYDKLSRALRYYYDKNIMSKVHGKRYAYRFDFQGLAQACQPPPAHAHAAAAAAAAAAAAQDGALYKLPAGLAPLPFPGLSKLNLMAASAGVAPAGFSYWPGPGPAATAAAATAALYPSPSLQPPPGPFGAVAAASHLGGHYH
# In short: as §1
# [4] = target: T3, ELK4 (Homo sapiens, UniProt P28324-2 1-405)
# T3 sequence: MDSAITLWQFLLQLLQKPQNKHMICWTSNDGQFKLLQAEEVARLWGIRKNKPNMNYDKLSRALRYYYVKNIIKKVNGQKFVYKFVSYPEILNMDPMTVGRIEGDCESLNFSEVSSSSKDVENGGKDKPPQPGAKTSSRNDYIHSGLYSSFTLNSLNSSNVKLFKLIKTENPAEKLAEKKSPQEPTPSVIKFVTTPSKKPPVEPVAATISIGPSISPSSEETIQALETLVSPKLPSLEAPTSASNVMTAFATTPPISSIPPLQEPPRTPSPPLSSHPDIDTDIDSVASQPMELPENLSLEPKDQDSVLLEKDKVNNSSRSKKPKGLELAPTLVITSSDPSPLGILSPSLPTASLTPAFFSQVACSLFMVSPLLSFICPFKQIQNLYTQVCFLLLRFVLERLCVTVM
# In short: as §1
# [5] = target: T4, ETV2 (Homo sapiens, UniProt O00321 1-342)
# T4 sequence: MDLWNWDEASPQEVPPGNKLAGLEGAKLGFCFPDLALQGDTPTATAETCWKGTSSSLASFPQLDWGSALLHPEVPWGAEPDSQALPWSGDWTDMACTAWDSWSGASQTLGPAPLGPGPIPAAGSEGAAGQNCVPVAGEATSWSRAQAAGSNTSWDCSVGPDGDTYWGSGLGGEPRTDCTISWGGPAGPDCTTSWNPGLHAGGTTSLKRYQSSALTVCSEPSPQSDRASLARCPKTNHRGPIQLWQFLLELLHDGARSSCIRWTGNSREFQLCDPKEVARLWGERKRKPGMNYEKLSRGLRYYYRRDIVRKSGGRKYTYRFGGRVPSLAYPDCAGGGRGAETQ
# In short: as §1
# [6] = target: T5, SPDEF (Homo sapiens, UniProt O95238 1-335)
# T5 sequence: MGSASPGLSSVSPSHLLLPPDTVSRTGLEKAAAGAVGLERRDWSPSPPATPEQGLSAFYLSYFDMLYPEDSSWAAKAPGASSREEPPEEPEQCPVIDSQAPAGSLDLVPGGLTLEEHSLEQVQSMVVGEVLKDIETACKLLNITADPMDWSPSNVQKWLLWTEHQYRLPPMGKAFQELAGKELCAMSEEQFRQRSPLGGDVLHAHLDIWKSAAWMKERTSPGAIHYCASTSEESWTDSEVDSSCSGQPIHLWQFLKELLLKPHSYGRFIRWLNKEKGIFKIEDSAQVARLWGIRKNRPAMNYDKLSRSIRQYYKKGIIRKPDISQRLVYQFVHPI
# In short: as §1
# [7] = target: T6, GABPA (Homo sapiens, UniProt Q06546 1-454)
# T6 sequence: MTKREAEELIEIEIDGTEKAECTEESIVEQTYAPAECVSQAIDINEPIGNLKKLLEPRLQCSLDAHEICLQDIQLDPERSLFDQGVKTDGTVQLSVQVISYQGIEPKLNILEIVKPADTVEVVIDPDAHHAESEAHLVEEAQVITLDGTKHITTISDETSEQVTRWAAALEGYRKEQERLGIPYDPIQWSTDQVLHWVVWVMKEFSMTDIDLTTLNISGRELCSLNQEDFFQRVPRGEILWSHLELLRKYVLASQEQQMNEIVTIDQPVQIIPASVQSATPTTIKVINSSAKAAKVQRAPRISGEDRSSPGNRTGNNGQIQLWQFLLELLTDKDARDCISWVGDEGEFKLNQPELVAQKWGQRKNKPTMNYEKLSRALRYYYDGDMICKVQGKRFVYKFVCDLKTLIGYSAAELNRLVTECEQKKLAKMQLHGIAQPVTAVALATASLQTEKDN
# In short: as §1
# [8] = target: ELF1 (Homo sapiens, UniProt P32519 1-619)
# In short: as §1
# [9] = target: T7, ELF3 (Homo sapiens, UniProt P78545 1-371)
# T7 sequence: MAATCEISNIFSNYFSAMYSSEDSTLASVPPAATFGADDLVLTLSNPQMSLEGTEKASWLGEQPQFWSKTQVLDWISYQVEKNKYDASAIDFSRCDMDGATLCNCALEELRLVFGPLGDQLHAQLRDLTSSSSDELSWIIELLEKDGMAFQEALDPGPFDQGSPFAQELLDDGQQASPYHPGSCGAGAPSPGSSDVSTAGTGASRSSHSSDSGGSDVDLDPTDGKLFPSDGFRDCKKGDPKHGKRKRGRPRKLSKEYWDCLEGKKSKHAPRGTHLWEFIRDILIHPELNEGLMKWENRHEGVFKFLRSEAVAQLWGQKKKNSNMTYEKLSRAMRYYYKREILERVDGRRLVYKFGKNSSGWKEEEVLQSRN
# In short: as §1
# [10] = target: ETV1 (Homo sapiens, UniProt P50549 1-477)
# In short: as §1
# [11] = target: T8, ERF (Homo sapiens, UniProt P50548 1-548)
# T8 sequence: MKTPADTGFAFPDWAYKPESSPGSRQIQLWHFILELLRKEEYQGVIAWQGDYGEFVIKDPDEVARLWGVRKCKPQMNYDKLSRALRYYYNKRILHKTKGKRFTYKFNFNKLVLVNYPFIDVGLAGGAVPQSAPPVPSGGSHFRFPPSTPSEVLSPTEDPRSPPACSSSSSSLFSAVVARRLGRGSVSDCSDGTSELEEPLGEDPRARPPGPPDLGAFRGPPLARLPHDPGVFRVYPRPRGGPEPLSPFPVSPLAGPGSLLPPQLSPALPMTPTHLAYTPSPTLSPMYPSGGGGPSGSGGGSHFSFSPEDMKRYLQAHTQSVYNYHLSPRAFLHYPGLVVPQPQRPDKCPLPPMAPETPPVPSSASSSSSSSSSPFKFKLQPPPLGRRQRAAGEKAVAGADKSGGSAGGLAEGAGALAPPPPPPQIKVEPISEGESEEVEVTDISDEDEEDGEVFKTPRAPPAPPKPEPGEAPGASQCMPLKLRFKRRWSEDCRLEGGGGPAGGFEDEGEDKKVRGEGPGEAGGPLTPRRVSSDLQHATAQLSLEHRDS
# In short: as §1
# [12] = target: T9, ELF5 (Homo sapiens, UniProt Q9UKW6-2 1-255)
# T9 sequence: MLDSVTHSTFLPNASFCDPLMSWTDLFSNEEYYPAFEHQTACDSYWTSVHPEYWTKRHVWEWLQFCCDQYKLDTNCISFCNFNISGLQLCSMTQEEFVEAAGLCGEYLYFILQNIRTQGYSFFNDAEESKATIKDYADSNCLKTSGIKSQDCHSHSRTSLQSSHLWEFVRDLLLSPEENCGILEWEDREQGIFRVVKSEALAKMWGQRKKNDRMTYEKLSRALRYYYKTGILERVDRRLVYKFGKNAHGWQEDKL
# In short: as §1
# [13] = target: ETV6 (Homo sapiens, UniProt P41212 1-452)
# In short: as §1
# Sequence of CRX (O43186 whole entry): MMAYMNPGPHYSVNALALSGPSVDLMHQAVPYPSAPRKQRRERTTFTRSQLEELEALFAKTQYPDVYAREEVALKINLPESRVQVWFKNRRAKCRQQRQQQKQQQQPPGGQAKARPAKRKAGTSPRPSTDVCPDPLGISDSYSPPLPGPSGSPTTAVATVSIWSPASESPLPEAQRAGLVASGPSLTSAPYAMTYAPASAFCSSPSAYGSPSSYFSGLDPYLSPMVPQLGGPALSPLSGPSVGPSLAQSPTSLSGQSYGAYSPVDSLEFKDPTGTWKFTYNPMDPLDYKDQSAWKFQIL
# Sequence of ELF1 (P32519 whole entry): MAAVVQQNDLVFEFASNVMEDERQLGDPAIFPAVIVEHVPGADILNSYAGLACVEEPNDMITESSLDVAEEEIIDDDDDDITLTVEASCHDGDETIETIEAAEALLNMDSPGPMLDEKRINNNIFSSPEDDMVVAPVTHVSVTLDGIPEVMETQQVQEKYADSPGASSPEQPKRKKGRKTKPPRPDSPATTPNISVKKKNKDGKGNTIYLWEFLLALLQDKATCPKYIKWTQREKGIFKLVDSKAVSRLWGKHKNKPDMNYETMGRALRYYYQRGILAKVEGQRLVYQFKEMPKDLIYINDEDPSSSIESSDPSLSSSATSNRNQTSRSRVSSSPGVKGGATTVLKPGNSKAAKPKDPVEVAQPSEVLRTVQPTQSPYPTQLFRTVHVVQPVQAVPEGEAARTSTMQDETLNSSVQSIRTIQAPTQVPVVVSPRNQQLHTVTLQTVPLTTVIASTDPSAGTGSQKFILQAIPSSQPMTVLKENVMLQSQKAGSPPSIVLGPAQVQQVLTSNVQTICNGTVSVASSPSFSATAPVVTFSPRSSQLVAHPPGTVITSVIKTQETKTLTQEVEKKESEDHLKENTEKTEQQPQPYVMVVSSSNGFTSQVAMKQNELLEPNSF
# Sequence of ETV6 (P41212 whole entry): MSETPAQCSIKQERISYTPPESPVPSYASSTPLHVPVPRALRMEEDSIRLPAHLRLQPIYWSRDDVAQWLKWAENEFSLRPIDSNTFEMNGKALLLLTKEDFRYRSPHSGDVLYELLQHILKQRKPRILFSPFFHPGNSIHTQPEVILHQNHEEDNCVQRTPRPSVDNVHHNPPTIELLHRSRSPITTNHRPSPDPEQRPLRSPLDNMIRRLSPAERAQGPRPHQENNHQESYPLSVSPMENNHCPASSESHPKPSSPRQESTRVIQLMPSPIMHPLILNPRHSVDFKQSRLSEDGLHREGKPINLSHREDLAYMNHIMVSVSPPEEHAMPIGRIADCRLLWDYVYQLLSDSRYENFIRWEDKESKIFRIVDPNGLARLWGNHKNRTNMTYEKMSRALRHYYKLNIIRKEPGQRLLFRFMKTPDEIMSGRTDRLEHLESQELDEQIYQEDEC
# Sequence of ETV1 (P50549 whole entry): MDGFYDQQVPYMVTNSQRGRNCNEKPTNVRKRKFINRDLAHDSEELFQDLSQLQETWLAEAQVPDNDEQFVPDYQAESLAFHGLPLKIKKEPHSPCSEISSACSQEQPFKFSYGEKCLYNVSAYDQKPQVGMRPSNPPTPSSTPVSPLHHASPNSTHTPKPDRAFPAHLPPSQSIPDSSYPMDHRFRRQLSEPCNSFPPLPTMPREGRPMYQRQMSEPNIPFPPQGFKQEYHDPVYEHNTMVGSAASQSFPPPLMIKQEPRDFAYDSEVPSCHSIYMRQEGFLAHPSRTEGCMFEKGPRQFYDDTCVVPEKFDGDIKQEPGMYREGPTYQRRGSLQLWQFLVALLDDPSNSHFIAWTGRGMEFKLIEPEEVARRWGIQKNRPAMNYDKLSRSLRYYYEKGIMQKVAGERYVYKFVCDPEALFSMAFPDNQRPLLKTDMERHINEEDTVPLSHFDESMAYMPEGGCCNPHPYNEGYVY
sequence,measurement,setting,value
GATTGA,binding signal,[1],"1.01 fold enrichment (6-mer frequency, TF over GST control)"
same,binding signal,[2],"1.11 fold enrichment (6-mer frequency, TF over GST control)"
TGGGAC,binding signal,[3],"1 fold enrichment (6-mer frequency, TF over GST control)"
same,binding signal,[4],"1.03 fold enrichment (6-mer frequency, TF over GST control)"
same,binding signal,[5],"1.14 fold enrichment (6-mer frequency, TF over GST control)"
GTGTTG,binding signal,[4],"1.06 fold enrichment (6-mer frequency, TF over GST control)"
same,binding signal,[6],"1.01 fold enrichment (6-mer frequency, TF over GST control)"
GACCAA,binding signal,[1],"1.05 fold enrichment (6-mer frequency, TF over GST control)"
same,binding signal,[7],"1.04 fold enrichment (6-mer frequency, TF over GST control)"
same,binding signal,[8],"1.02 fold enrichment (6-mer frequency, TF over GST control)"
same,binding signal,[4],"1.01 fold enrichment (6-mer frequency, TF over GST control)"
AGGTAA,binding signal,[1],"1.03 fold enrichment (6-mer frequency, TF over GST control)"
same,binding signal,[7],"1.02 fold enrichment (6-mer frequency, TF over GST control)"
same,binding signal,[9],"1.11 fold enrichment (6-mer frequency, TF over GST control)"
same,binding signal,[2],"1.14 fold enrichment (6-mer frequency, TF over GST control)"
same,binding signal,[10],"1.02 fold enrichment (6-mer frequency, TF over GST control)"
same,binding signal,[11],"1.06 fold enrichment (6-mer frequency, TF over GST control)"
same,binding signal,[6],"1 fold enrichment (6-mer frequency, TF over GST control)"
same,binding signal,[12],"1.01 fold enrichment (6-mer frequency, TF over GST control)"
same,binding signal,[13],"1.02 fold enrichment (6-mer frequency, TF over GST control)"
